Several values for one entry are separate records, joined by “and”; a condition that tells them apart may be missing. Equal values may be shown once. The campaign covered roughly 5,500 compounds. About 2,000 (36%) were called active. Inconclusive results (about 18%) are left out. No stated cut-off is given here; in the data, active means normalized growth mostly below about 0.91 (no sharp cut-off); inconclusive means no clear call, values can overlap the other calls; inactive means mostly above about 0.92. The list shows a part of the results.
Assay: chemical genetic growth profiling, strain panel (AID 1159580);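 further: tested at 20 µM; growth read once vehicle control cultures reached saturation at 30 °C; 1 = growth at the plate median or of vehicle wells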
Settings: S. cerevisiae deletion strains, growth OD

Measured: normalized growth

CN(C)CCOC(c1ccc(Cl)cc1)c1ccccn1 (centres undefined)
inactive: locus YAL021C, strain ccr4, stronger effect = lower value 1.04 | locus YAL026C, strain drs2, stronger effect = lower value 1.05 | locus YAL030W, strain snc1, stronger effect = lower value 1.03 | locus YBL061C, strain skt5, stronger effect = lower value 1.04 | locus YBR009C, strain hhf1, stronger effect = lower value 1.02 | locus YBR021W, strain FUR4, stronger effect = lower value 0.966 | locus YBR023C, strain chs3, stronger effect = lower value 1.03 | locus YBR171W, strain sec66, stronger effect = lower value 1.02 | locus YBR229C, strain ROT2, stronger effect = lower value 1 | locus YBR231C, strain swc5, stronger effect = lower value 1.01 | locus YBR279W, strain paf1, stronger effect = lower value 1.02 | locus YCL011C, strain gbp2, stronger effect = lower value 1.01 | locus YCL016C, strain dcc1, stronger effect = lower value 1.01 | locus YCL029C, strain bik1, stronger effect = lower value 0.999 | locus YCL069W, strain vba3, stronger effect = lower value 1.02 | locus YCR088W, strain abp1, stronger effect = lower value 1.01 | locus YDL005C, strain med2, stronger effect = lower value 1.03 | locus YDL035C, strain GPR1, stronger effect = lower value 0.978 | locus YDL040C, strain nat1, stronger effect = lower value 1.02 | locus YDL074C, strain BRE1, stronger effect = lower value 1.03 | locus YDL101C, strain DUN1, stronger effect = lower value 1.04 | locus YDL185W, strain tfp1, stronger effect = lower value 1 | locus YDL192W, strain arf1, stronger effect = lower value 1.01 | locus YDR001C, strain nth1, stronger effect = lower value 1.02 | locus YDR069C, strain doa4, stronger effect = lower value 1.03 | locus YDR101C, strain arx1, stronger effect = lower value 1.01 | locus YDR137W, strain rgp1, stronger effect = lower value 1.01 | locus YDR159W, strain sac3, stronger effect = lower value 1.02 | locus YDR162C, strain NBP2, stronger effect = lower value 0.975 | locus YDR195W, strain ref2 1.02 | locus YDR297W, strain sur2, stronger effect = lower value 1.03 | locus YDR318W, strain mcm21, stronger effect = lower value 0.998 | locus YDR334W, strain swr1, stronger effect = lower value 1.01 | locus YDR335W, strain msn5, stronger effect = lower value 1.03 | locus YDR388W, stronger effect = lower value 1.01 | locus YDR392W, strain spt3, stronger effect = lower value 1.01 | locus YDR502C, strain sam2, stronger effect = lower value 1.03 | locus YEL003W, strain gim4, stronger effect = lower value 1.01 | locus YEL037C, strain rad23, stronger effect = lower value 1.02 | locus YEL061C, strain CIN8 (second series), stronger effect = lower value 1.02 | locus YEL061C, strain CIN8, stronger effect = lower value 1.01 | locus YER015W, strain faa2, stronger effect = lower value 1.04 | locus YER016W, strain bim1, stronger effect = lower value 0.997 | locus YER110C, stronger effect = lower value 1.02 | locus YER111C, strain swi4, stronger effect = lower value 1.03 | locus YER155C, strain BEM2 (second series), stronger effect = lower value 1.02 | locus YER155C, strain BEM2, stronger effect = lower value 1.02 | locus YER167W, strain BCK2, stronger effect = lower value 0.99 | locus YFR010W, strain ubp6, stronger effect = lower value 1.03 | locus YGL078C, strain dbp3, stronger effect = lower value 0.998 | locus YGL086W, strain mad1, stronger effect = lower value 1.01 | locus YGL167C, strain pmr1, stronger effect = lower value 1.01 | locus YGL173C, strain kem1, stronger effect = lower value 1.02 | locus YGL227W, strain vid30, stronger effect = lower value 1.03 | locus YGL240W, strain doc1, stronger effect = lower value 1.04 | locus YGL248W, strain PDE1, stronger effect = lower value 1.04 | locus YGL253W, strain hxk2, stronger effect = lower value 1.03 | locus YGR078C, strain PAC10, stronger effect = lower value 1.02 | locus YGR135W, strain pre9, stronger effect = lower value 1 | locus YGR229C, strain SMI1, stronger effect = lower value 0.983 | locus YGR252W, strain gcn5, stronger effect = lower value 0.947 | locus YHR013C, strain ard1, stronger effect = lower value 1.01 | locus YHR027C, strain rpn1, stronger effect = lower value 1.02 | locus YHR030C, strain SLT2, stronger effect = lower value 1 and 1.02 | locus YHR079C, strain IRE1 (second series), stronger effect = lower value 1.01 | locus YHR079C, strain IRE1, stronger effect = lower value 1 | locus YHR094C, strain hxt1, stronger effect = lower value 1.01 | locus YHR129C, strain ARP1, stronger effect = lower value 1.01 | locus YHR142W, strain chs7, stronger effect = lower value 1.02 | locus YHR200W, strain rpn10, stronger effect = lower value 1.01 | locus YIL066C, strain RNR3, stronger effect = lower value 0.957 | locus YIL073C, strain SPO22, stronger effect = lower value 1 | locus YIL125W, strain kgd1, stronger effect = lower value 0.995 | locus YIR030C, strain dcg1, stronger effect = lower value 1.03 | locus YJL092W, strain hpr5, stronger effect = lower value 1.02 | locus YJL095W, strain BCK1 (second series), stronger effect = lower value 1.01 | locus YJL095W, strain BCK1, stronger effect = lower value 1.07 and 1 | locus YJL115W, strain asf1, stronger effect = lower value 1.02 | locus YJL129C, strain trk1, stronger effect = lower value 1.05 | locus YJL134W, strain LCB3, stronger effect = lower value 1.01 | locus YJL154C, strain vps35, stronger effect = lower value 1.02 | locus YJL164C, strain tpk1, stronger effect = lower value 1 | locus YJL166W, strain qcr8, stronger effect = lower value 1.03 | locus YJL168C, strain set2, stronger effect = lower value 1.02 | locus YJL187C, strain SWE1 (second series), stronger effect = lower value 1.04 | locus YJL187C, strain SWE1, stronger effect = lower value 1.01 | locus YJR043C, strain POL32, stronger effect = lower value 0.968 | locus YJR066W, strain TOR1, stronger effect = lower value 0.981 | locus YJR075W, strain HOC1, stronger effect = lower value 1.03 | locus YKL009W, strain mrt4, stronger effect = lower value 1.02 | locus YKL068W, stronger effect = lower value 0.997 | locus YKL085W, strain MDH1 (second series), stronger effect = lower value 0.989 | locus YKL085W, strain MDH1, stronger effect = lower value 0.989 | locus YKL160W, strain elf1, stronger effect = lower value 1.02 | locus YKL190W, strain CNB1, stronger effect = lower value 1 | locus YKR001C, strain vps1, stronger effect = lower value 1 | locus YKR026C, strain gcn3, stronger effect = lower value 1.03 | locus YKR091W, strain srl3, stronger effect = lower value 1.02 | locus YLL001W, strain dnm1, stronger effect = lower value 1.03 | locus YLL026W, stronger effect = lower value 1.03 | locus YLL041C, strain sdh2, stronger effect = lower value 1.02 | locus YLR027C, strain aat2, stronger effect = lower value 1.03 | locus YLR039C, strain RIC1, stronger effect = lower value 1.02 | locus YLR058C, strain SHM2, stronger effect = lower value 1.01 | locus YLR102C, strain apc9, stronger effect = lower value 1.01 | locus YLR113W, strain HOG1, stronger effect = lower value 0.987 | locus YLR221C, strain rsa3, stronger effect = lower value 1.01 | locus YLR258W, strain gsy2, stronger effect = lower value 1.01 | locus YLR262C, strain YPT6 (second series), stronger effect = lower value 1.04 | locus YLR262C, strain YPT6, stronger effect = lower value 1.05 | locus YLR268W, strain sec22, stronger effect = lower value 1 | locus YLR320W, strain mms22, stronger effect = lower value 1 | locus YLR330W, strain CHS5, stronger effect = lower value 1.01 | locus YLR342W, strain FKS1 (second series), stronger effect = lower value 0.95 | locus YLR342W, strain FKS1, stronger effect = lower value 1.04 | locus YLR357W, strain rsc2, stronger effect = lower value 1.06 | locus YLR370C, strain arc18, stronger effect = lower value 1.01 | locus YLR371W, strain rom2, stronger effect = lower value 1 | locus YLR384C, strain iki3, stronger effect = lower value 1.03 | locus YLR418C, strain cdc73, stronger effect = lower value 1.07 | locus YML016C, strain PPZ1, stronger effect = lower value 1.01 | locus YML032C, strain rad52, stronger effect = lower value 0.998 | locus YML120C, strain ndi1, stronger effect = lower value 1.02 | locus YML124C, strain tub3, stronger effect = lower value 1 | locus YMR058W, strain fet3, stronger effect = lower value 1.03 | locus YMR078C, strain ctf18, stronger effect = lower value 1.01 | locus YMR125W, strain sto1, stronger effect = lower value 1.01 | locus YMR129W, stronger effect = lower value 1.03 | locus YMR205C, strain PFK2, stronger effect = lower value 1.03 | locus YMR223W, strain ubp8, stronger effect = lower value 0.998 | locus YMR231W, strain pep5, stronger effect = lower value 1.03 | locus YMR307W, strain GAS1, stronger effect = lower value 0.976 | locus YNL067W, strain RPL9B, stronger effect = lower value 1.06 | locus YNL071W, strain lat1, stronger effect = lower value 1.01 | locus YNL183C, strain NPR1, stronger effect = lower value 0.941 | locus YNL209W, strain ssb2, stronger effect = lower value 1.02 | locus YNL233W, strain BNI4, stronger effect = lower value 1.04 | locus YNL248C, strain rpa49, stronger effect = lower value 1.04 | locus YNL250W, strain rad50, stronger effect = lower value 1.02 | locus YNL271C, strain bni1, stronger effect = lower value 1.03 | locus YNL298W, strain CLA4, stronger effect = lower value 0.994 | locus YNL307C, strain MCK1, stronger effect = lower value 1.01 | locus YNL322C, strain KRE1 (second series), stronger effect = lower value 1.03 | locus YNL322C, strain KRE1, stronger effect = lower value 1.01 | locus YNR049C, strain mso1, stronger effect = lower value 1.02 | locus YNR052C, strain pop2, stronger effect = lower value 1.01 | locus YOL012C, strain htz1 0.873 | locus YOL147C, strain pex11, stronger effect = lower value 1.01 | locus YOR001W, strain rrp6, stronger effect = lower value 1.04 | locus YOR061W, strain CKA2, stronger effect = lower value 1.01 | locus YOR069W, strain VPS5, stronger effect = lower value 1.01 | locus YOR070C, strain gyp1, stronger effect = lower value 1.01 | locus YOR080W, strain dia2, stronger effect = lower value 1.02 | locus YOR083W, strain WHI5, stronger effect = lower value 1.03 | locus YOR106W, strain vam3, stronger effect = lower value 1.03 | locus YOR136W, strain idh2, stronger effect = lower value 1.01 | locus YOR144C, strain elg1, stronger effect = lower value 1 | locus YOR184W, strain ser1, stronger effect = lower value 0.997 | locus YOR231W, strain MKK1, stronger effect = lower value 0.996 | locus YOR265W, strain rbl2, stronger effect = lower value 1.02 | locus YOR270C, strain vph1, stronger effect = lower value 1.05 | locus YOR290C, strain snf2, stronger effect = lower value 1 | locus YOR316C, strain cot1, stronger effect = lower value 1.01 | locus YPL051W, strain arl3, stronger effect = lower value 1.03 | locus YPL055C, strain LGE1, stronger effect = lower value 0.976 | locus YPL078C, strain atp4, stronger effect = lower value 1.02 | locus YPL106C, strain sse1, stronger effect = lower value 0.993 | locus YPL240C, strain hsp82, stronger effect = lower value 1.01 | locus YPL256C, strain CLN2, stronger effect = lower value 1 | locus YPR119W, strain clb2, stronger effect = lower value 1.01 | locus YPR141C, strain kar3, stronger effect = lower value 1.01 | locus YPR163C, strain tif3, stronger effect = lower value 1 | locus YPR167C, strain met16, stronger effect = lower value 1 | strain wtn01, stronger effect = lower value 0.995
